Source: PubChem BioAssay
CYP2C9 inh: blocks human cytochrome P450 2C9; CYP2C9 Supersomes, luciferin-H conversion, luminescence; inhibition, % at 5 µM; hit rate 20% among 96,000; AID 777;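 active = blocking of liver enzyme CYP2C9 beyond about 50% at 5 µM, limit read from the data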
Cav32 inh: human Cav3.2 channel inhibition, primary screen; O95180; Cav3.2-expressing cells, Fluo-4 calcium fluorescence FDSS; stronger effect = lower value; B-score at 10 µM; hit rate 4% among 100,000;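 active = single-dose well whose peak fluorescence ratio is a statistical outlier from its plate by either plate-standardised score or position-corrected B-score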
CYP2C19 act: cytochrome P450 2C19 (human) activation; P33261; recombinant CYP2C19, luciferin-H EGE luminescence; stronger effect = higher value; 0 = fully inhibited enzyme, 1 = untreated enzyme; activation factor at 5 µM; 96,000 tested, under 10 active; AID 1025;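 active = activation factor of at least 2 at 5 µM in the primary screen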
Target sequence (P33261 whole entry, looked up): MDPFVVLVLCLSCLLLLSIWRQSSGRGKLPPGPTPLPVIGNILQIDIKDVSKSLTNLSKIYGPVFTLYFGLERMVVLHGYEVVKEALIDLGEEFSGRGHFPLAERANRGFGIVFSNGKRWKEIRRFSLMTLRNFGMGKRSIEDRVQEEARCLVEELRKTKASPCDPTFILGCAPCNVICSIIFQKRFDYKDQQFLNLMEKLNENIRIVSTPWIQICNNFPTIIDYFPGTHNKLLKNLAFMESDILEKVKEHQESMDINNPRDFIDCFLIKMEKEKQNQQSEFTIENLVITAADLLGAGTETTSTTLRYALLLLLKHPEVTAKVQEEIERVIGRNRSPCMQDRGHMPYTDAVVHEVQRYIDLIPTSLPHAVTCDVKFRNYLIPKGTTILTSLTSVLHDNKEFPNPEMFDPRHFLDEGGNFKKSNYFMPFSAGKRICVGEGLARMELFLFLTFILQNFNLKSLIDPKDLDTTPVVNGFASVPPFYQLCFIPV
CYP2C19 inh: human CYP2C19 inhibition. P33261. CYP2C19 Supersomes, luciferin-H EGE luminescence, 30 min. inhibition, % at 5 µM. hit rate 21% among 96,000. AID 778;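 active = CYP2C19 inhibition above a set limit at 5 µM in the primary screen, cut at about 50% in these data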
CYP2C9 act: activators of human CYP2C9; hit rate 1.4% among 96,000; P11712; recombinant CYP2C9, luciferin-H conversion, luminescence; stronger effect = higher value; factor 1 = untreated enzyme, 0 = blocked; activation factor at 5 µM;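 active = activation factor of 2 or more for CYP2C9 at a 5 µM dose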
Large screens that a line does not name were inactive. A selection: hits, their analogues and other compounds. The true share with any hit is near 27%.

COc1cc(C(N)=O)cc(Br)c1OC	none
CCSC1=C(C#N)C(c2ccccc2OC)CC(=O)N1 (configuration not stated)	none (no result: CYP2C9 inh, CYP2C19 act, CYP2C19 inh, CYP2C9 act)
O=C(Nc1ccc2c(c1)OCO2)c1cccc2c1C(=O)N(Cc1cccnc1)C2	CYP2C9 inh 76.9
CCc1ccc2[nH]c(=O)c(CN(CCCN3CCOCC3)C(=O)Nc3ccc(F)cc3)cc2c1	CYP2C19 inh 55.3
O=C(NCc1ccc2c(c1)OCO2)c1nn(-c2ccccc2)c(=O)c2ccccc12	CYP2C9 inh 94, CYP2C19 inh 87
NNC(=O)CNC(c1ccccc1)c1cc(Br)ccc1NC(=O)c1ccccc1Br (configuration not stated)	CYP2C9 inh 58
CC(C)(C)NC(=O)COc1ccc(CNCc2cccs2)cc1	none
CC1(C)CC(=O)C2=C(C1)N(c1ccccc1)C(=O)CC2c1ccsc1 (configuration not stated)	CYP2C19 inh 87.8
O=C1CCCCC1C(Nc1ccc(Br)cc1)c1ccccc1 (configuration not stated)	CYP2C9 inh 62 (no result: Cav32 inh)
O=C(NCCN1CCCCCC1)C1CCC(CNS(=O)(=O)c2cccc3cccnc23)CC1 (configuration not stated)	none
Cc1ccc(OCCn2cc(Br)c(=O)[nH]c2=O)cc1	none
O=C(CSc1nnc(CCc2nc3ccccc3[nH]2)n1-c1ccccc1)NCc1ccco1	CYP2C9 inh 75
CCn1cc(Br)c(C(=O)Nc2cccc(Cl)c2)n1	CYP2C9 inh 66.5, CYP2C19 inh 93.5
CCOc1ccc2nc(NCCCNS(=O)(=O)c3ccccc3)c(C#N)cc2c1	CYP2C9 inh 54.8
Cc1cc(C)cc(CC2CC(=O)N(c3ccc4c(c3)OCCO4)C2=O)c1 (configuration not stated)	none
Cc1[nH]nc(-c2ccc(O)c(C)c2O)c1Oc1ccccc1	CYP2C9 inh 100, CYP2C19 inh 100
O=C(COC(=O)CCNS(=O)(=O)c1ccc(Cl)cc1)NCc1ccco1	none
CCC(C(=O)Nc1ccccc1OC)n1c(C(=O)OC)cc2ccsc21 (configuration not stated)	CYP2C9 inh 96, CYP2C19 inh 98
COc1cc(NS(=O)(=O)c2cccc3nsnc23)cc(OC)c1	CYP2C19 inh 93
O=S(=O)(c1ccc(F)cc1)N1CCC(O)(c2ccc3c(c2)OCO3)CC1	CYP2C19 inh 71
CN(NC(=O)c1ccc(Cl)cc1)c1cccc(Cl)n1	CYP2C19 inh 55.5
CCOC(=O)CCNC(=O)CNC(=O)OCc1ccccc1	none
CCCCOC(=O)CSC1=C(C#N)C(c2ccccc2OC)C(C#N)C(=O)N1 (configuration not stated)	CYP2C9 inh 55, CYP2C19 inh 64
COc1cc(-n2c(C)nc3cc(C(=O)N4CCOCC4)ccc32)cc(OC)c1OC	none (no result: Cav32 inh)
CCOC(=O)C1=C(C)Nc2ncnn2C1c1cc(Br)ccc1F (configuration not stated)	none
Cc1cccc2cc(COC(=O)COc3ccccc3)c(=O)[nH]c12	none
CCO[C@H]1OC(C(=O)N2CCN(Cc3ccc4c(c3)OCO4)CC2)=C[C@@H](c2ccc(C(F)(F)F)cc2)[C@@H]1CCCO	none (no result: CYP2C9 inh, CYP2C19 act, CYP2C19 inh, CYP2C9 act)
COc1ccc(CC(=O)Nc2cc(C)on2)cc1	none
O=C1CC(NCc2ccc3c(c2)OCO3)C(=O)N1Cc1ccc2c(c1)OCO2 (configuration not stated)	none
COc1ccc(C(=O)NC(=S)NNC(=O)Cc2cccs2)cc1	Cav32 inh -4.9
c1ccc(Cn2nnc3c(N4CCN(Cc5ccc6c(c5)OCO6)CC4)ncnc32)cc1	CYP2C9 inh 85.4, CYP2C19 inh 84.5
CCOc1ccccc1NC(=O)CC1NCCNC1=O (configuration not stated)	none
CC12CN3CC(C)(CN(C1)C3c1cc(Br)ccc1O)C2=O (configuration not stated)	CYP2C19 inh 52.2
CCOC(=O)c1ccc(COC(=O)c2ccc(-c3nnc(-c4ccccc4)o3)cc2)o1	none (no result: CYP2C9 inh, CYP2C19 act, CYP2C19 inh, CYP2C9 act)
CCOC(=O)c1ccccc1OCc1cc(/C=N/n2cnnc2)ccc1OC	CYP2C9 inh 71, CYP2C19 inh 61
COc1ccccc1CNC(=O)C(C)NS(=O)(=O)c1ccccc1 (configuration not stated)	none
COc1ccc(/C(O)=C/C(=O)C(=O)Nc2c(C)n(C)n(-c3ccccc3)c2=O)cc1	none
C=C(C)CSc1nnc2n(C)c(=O)c3c4c(sc3n12)CCC4	CYP2C9 inh 56, CYP2C19 inh 55
O=C(CCc1nc(-c2ccccc2)no1)NC1CCCCC1	none
COC(=O)c1ccccc1NC(=O)c1cc(-c2ccc(C)cc2)on1	none
CSc1nc(SCC(=O)NCc2ccco2)c2c3c(sc2n1)COC(C)(C)C3	none
Cc1n[nH]c(C)c1S(=O)(=O)N(CC(=O)Nc1ccc2c(c1)OCCO2)c1ccc(C(C)C)cc1	CYP2C9 inh 68
CCn1c2ccccc2c2nnc(SCCCn3c(=O)[nH]c4ccccc43)nc21	CYP2C9 inh 87.5, CYP2C19 inh 78.3
CCOC(=O)N1CCN(C(=O)C(NS(=O)(=O)c2cccc3nsnc23)c2ccccc2)CC1 (configuration not stated)	CYP2C9 inh 73
CCOc1ccc(-c2nc(C#N)c(NCC3CCCO3)o2)cc1 (configuration not stated)	none
COC(=O)c1cccc(N(C(=O)c2cnccn2)C(C(=O)NCc2ccccc2)c2ccco2)c1 (configuration not stated)	CYP2C19 inh 71
CC(C)(C)c1cc(C(C)(C)C)cc(S(=O)(=O)CCc2ccccn2)c1	Cav32 inh -6.9
COc1ccc(CCNC(=O)CN(c2ccccc2OC)S(C)(=O)=O)cc1	CYP2C9 inh 96.6, CYP2C19 inh 92.9 (no result: Cav32 inh)
O=C(CCC(=O)N(c1ccccc1)C(C(=O)NC1CCCC1)c1ccncc1)Nc1cccnc1 (configuration not stated)	CYP2C19 inh 70.1
Cc1ccccc1NC(=O)c1cccc(OCc2c(C)noc2C)c1	none
CC(C)(C)c1ccc(C(O)CCCN2CCC(C(O)(c3ccccc3)c3ccccc3)CC2)cc1 (configuration not stated)	Cav32 inh -4.77 (no result: CYP2C9 inh, CYP2C19 act, CYP2C19 inh, CYP2C9 act)
COc1cc(NC(=O)CCN2CCN(c3ccccc3F)CC2)cc(OC)c1	CYP2C9 inh 62.9
CCOc1ccc(CNC(=O)C2CCN(S(=O)(=O)N3CCCC3)CC2)cc1OC	none
Cc1ccc2c(c1)N(CC(=O)NCc1ccco1)C(=O)CO2	none (no result: CYP2C9 inh, CYP2C19 act, CYP2C19 inh, CYP2C9 act)
O=C1c2ccccc2NC(c2ccc(Cl)cc2Cl)N1O (configuration not stated)	none
CC(=O)Nc1ccc(S(=O)(=O)Nc2nc3ccccc3s2)cc1	CYP2C9 inh 61.7
OCCNCCCOc1ccc(Cl)cc1Br	none
CC1CCN(Cc2ccc(NC(=O)C3CCN(c4nnc(-n5cccc5)s4)CC3)cc2)CC1	CYP2C19 inh 56.0
O=C(CSc1nnnn1C1CCCCC1)N1CCCC1	none
Cc1cc(N2CCN(c3cccc(C(F)(F)F)c3)CC2)n2nc(C)nc2n1	none
CCCn1c(NCc2ccc(N(C)C)cc2)nc2ccccc21	CYP2C19 inh 92
CCn1c2ccccc2c2cc(/C=N/n3cnnc3)ccc21	CYP2C9 inh 74.3, CYP2C19 inh 97.1
C=CCn1c(SCC(=O)Nc2sccc2C(N)=O)nc2sc(CC)cc2c1=O	CYP2C9 inh 66
CCc1c(O)nc(SCC(=O)Nc2ccccc2C)[nH]c1=O	none
CC(C)CSc1nc(N2CCOCC2)c2c(c1C#N)CC(C)(C)SC2	CYP2C9 inh 87
